The values below come from PubChem BioAssay (Tox21).

Records with an inconclusive call do not appear. Active and inactive are the calls of the source. Calls come from the whole dose curve.
% is set by controls: 0 for no effect and ±100 for the full control effect; potency is the fitted concentration of half-maximal effect.

Chain of Retinoic acid receptor RXR-alpha (Homo sapiens) (P19793 whole entry, looked up): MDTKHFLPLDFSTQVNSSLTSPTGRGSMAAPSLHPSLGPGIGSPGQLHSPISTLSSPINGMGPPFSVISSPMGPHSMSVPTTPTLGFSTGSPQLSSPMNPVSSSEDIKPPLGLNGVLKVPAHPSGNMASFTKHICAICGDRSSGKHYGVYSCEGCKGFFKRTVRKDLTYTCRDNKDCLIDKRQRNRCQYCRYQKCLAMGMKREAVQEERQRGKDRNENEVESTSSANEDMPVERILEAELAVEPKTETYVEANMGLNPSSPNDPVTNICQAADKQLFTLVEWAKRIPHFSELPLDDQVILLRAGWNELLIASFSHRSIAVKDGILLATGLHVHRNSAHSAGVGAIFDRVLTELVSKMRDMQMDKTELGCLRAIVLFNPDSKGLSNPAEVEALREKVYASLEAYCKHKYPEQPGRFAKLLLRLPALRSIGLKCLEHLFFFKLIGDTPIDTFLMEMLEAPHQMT

This experiment addresses Retinoic acid receptor RXR-alpha (Homo sapiens) (UniProt P19793). Briefly: qHTS assay to identify small molecule agonists of the RXR signaling pathway (AID 1159527). Note: nearly all actives have a fitted effect of over 35% in size. Particulars: HEK293T RXRa-UAS-bla, beta-lactamase ratio, 16 h; series mostly up to 76.8 µM; activation: at the top concentration. From the text:
U.S. Tox21 Program National Center for Advancing Translational Sciences [NCATS] NIH Chemical Genomics Center [NCGC] U.S. Environmental Protection Agency [EPA] National Institutes of Environmental Health Sciences [NIEHS] National Toxicology Program [NTP] U.S. Food and Drug Administration [FDA] Tox21 Assay Overview: The Retinoid X receptor (RXR), a nuclear hormone receptor expressed in liver, spleen, placenta, epidermis, central nervous system. These receptors are able to form homo and heterodimers with other nuclear receptors and due to this heterodimerizing ability, RXR functions as master regulators producing diverse physiological effects. Three subtypes of RXR exist; alpha, beta and gamma. Retinoid X receptor alpha (RXR-alpha) has potential roles in metabolic signaling pathways, skin alopecia, dermal cysts, cardiac development, insulin sensitization etc. Therefore screening environmental chemicals on RXR-alpha signaling can be used for the studies focused on such therapeutic applications. For quantification of RXR-alpha ligands signaling, GeneBLAzer RXR alpha-UAS-bla HEK 293T (Life Technologies, Carlsbad, CA) cells containing a beta-lactamase reporter-gene under control of Retinoid X receptor-alpha response element were used to screen Tox21 10K library.
Tox21 Assay Protocol Summary: RXR-alpha HEK 293T cells were dispensed at 2,000 cells/6 uL of assay medium containing 2% charcoal-stripped FBS using a Multidrop Combi (ThermoFisher Scientific, Waltham, MA) dispenser. The assay was performed in black wall/clear-bottom 1536-well plates (Greiner Bio-One North America Inc. Monroe, NC). 9-cis retinoic acid was used as a positive control in the agonist mode screen. After the assay plates were incubated at 37 C and 5% CO2 for 5 hr, 23 nL of compounds dissolved in DMSO, positive controls or DMSO only were transferred to the assay plate by a Pintool station (Kalypsys, San Diego, CA). The assay plates were incubated at 37 C and 5% CO2 for 16 hr. One uL of LiveBLAzer B/G FRET substrate (Life Technologies) was added using a Flying Reagent Dispenser (Aurora Discovery, San Diego, CA) and the plates were incubated at room temperature for 2 hr. Fluorescence intensity (405 nm excitation, 460/530 nm emission) was measured using an Envision plate reader (PerkinElmer, Shelton, CT).
For `CC(C)OC(=O)C(O)(CC(=O)O)CC(=O)O`, the Potency was 21.9 µM (active). With `CC(CCc1ccccc1)NCC(O)c1ccc(O)c(C(N)=O)c1` (stereo not given), the “activation” value is -3.32% (inactive). Same read-out and setting: the same measure for `CCCCCCOC(=O)C(C)CC` (stereo not given): -4.76% (inactive); for `O[C@@H]([C@H](O)[C@H](O)CBr)[C@H](O)CBr`: 9.96% (inactive); for `CCOC(=O)NNc1ccc(N(CC)CC(C)O)nn1` (stereo not given): -5.05% [at 35.3 µM] (inactive).

Regarding `CCCC(=O)OCOC(=O)C1=C(C)NC(C)=C(C(=O)OC)C1c1cccc(Cl)c1Cl` (stereo not given), the “activation” value is -15.5% [at 35.3 µM] (inactive).

Turning to `CN(C)Cc1cc(C(C)(C)C)c(O)c(C(C)(C)C)c1`, the Potency was 11 µM (active). In the case of `CC1=CCC(=C(C)C)CC1`, the “activation” value is 3.76% (inactive). Still for that read-out and setting: the same measure for `Cc1ccc(C(=O)O)cc1`: 0.832% (inactive); for `CCOc1ccc2ccccc2c1C(=O)N[C@@H]1C(=O)N2[C@@H]1SC(C)(C)[C@@H]2C(=O)O`: 7.73% [at 35.3 µM] (inactive); for `OCC(F)(F)F`: -19.7% (inactive).

On to `Cc1cc(C(C)(C)C)cc(C)c1CC1=NCCN1`, for which the “activation” value is -5.04% [at 35.3 µM] (inactive). `CCc1cccc(CC)c1NC(=O)CN(CC(=O)O)CC(=O)O`: the “activation” value was 4.24% [at 35.3 µM] (inactive).

`Cc1cc(-c2ccc(N=Nc3cc(S(=O)(=O)O)c4ccccc4c3N)c(C)c2)ccc1N=Nc1cc(S(=O)(=O)O)c2ccccc2c1N`: the “activation” value was -18.1% (inactive). On the same count and under the same terms, the value for `COC(=O)c1ccccc1OC` was 10.8% (inactive). Still for that read-out and setting: the same measure for `CN(C)CCN1CCN(c2cccc(Cl)c2)C1=O`: 1.57% [at 35.3 µM] (inactive). Still for that read-out and setting: the value for `Fc1ccc(C(c2ccc(F)cc2)N2CCNCC2)cc1` was -10.7% [at 35.3 µM] (inactive); that for `COc1cc(S(=O)(=O)O)c(C)cc1N=Nc1c(O)ccc2cc(S(=O)(=O)O)ccc12` was -0.632% (inactive).

As to `CC1(C)CCC[C@]2(C)[C@H]3CCO[C@]3(C)CC[C@@H]12`, the “activation” value was 9.32% (inactive). On the same count and under the same terms, the value for `Cc1ccc(C(C)C)cc2c(C)ccc1-2` was 0.972% [at 35.3 µM] (inactive); that for `CCCCNS(=O)(=O)c1ccc(C)cc1` was 4.93% (inactive); that for `CCCNCCC` was 11.4% (inactive). Consider `CC(C)(C)CC(C)(C)c1ccc(Nc2ccc(C(C)(C)CC(C)(C)C)cc2)cc1`, for which the activation is 3.93% [at 6.98 µM] (inactive).

Consider `C=Cc1cccc(C)c1`, for which the Potency result was “inactive”. With `COC(=O)c1ccccc1C`, the “activation” value was -3.99% (inactive). Same read-out and setting: the same measure for `Nc1ccc(C(=O)O)c(O)c1`: -1.95% [at 35.3 µM] (inactive). Still for that read-out and setting: the same measure for `OC1CCCc2ccccc21` (stereo not given): -7.42% (inactive); for `O=C(O)c1ccc2cc(C(=O)O)ccc2c1`: 15.6% (inactive); for `Cc1c(C)c2c(c(C)c1O)CC[C@@](C)(CCC[C@H](C)CCC[C@H](C)CCCC(C)C)O2`: 8.02% (inactive). The same measure, in the same setting: the same measure for `CN1CCN2c3ccccc3Cc3ccccc3C2C1` (stereo not given): 8.31% [at 35.3 µM] (inactive); for `CN(C)Cc1ccccc1O`: -0.972% (inactive). Take `O=S(=O)(O)c1ccc(Nc2nc(Nc3ccc(/C=C/c4ccc(Nc5nc(Nc6ccc(S(=O)(=O)O)cc6)nc(N(CCO)CCO)n5)cc4S(=O)(=O)O)c(S(=O)(=O)O)c3)nc(N(CCO)CCO)n2)cc1`: the Potency was 26.3 µM (active).

For `Cc1c(C)c2c(c(C)c1OC(=O)c1cccnc1)CC[C@@](C)(CCC[C@H](C)CCC[C@H](C)CCCC(C)C)O2`, the “activation” value is 8.69% [at 35.3 µM] (inactive). For `CCCC(=O)OCCc1ccccc1`, the “activation” value was 14.6% (inactive). Same read-out and setting: the same measure for `Cc1nc2n(c(=O)c1CCN1CCC(c3noc4cc(F)ccc34)CC1)CCCC2`: -6.41% [at 35.3 µM] (inactive). Still for that read-out and setting: the same measure for `Cl[Si](Cl)(c1ccccc1)c1ccccc1`: -9.44% (inactive). Turning to `Cc1cccc(C(=O)O)c1O`, the “activation” value is 6.08% [at 35.3 µM] (inactive). Same read-out and setting: the same measure for `COCCOc1cc2cc(C(=O)NC3CCN(C(C)C)CC3)n(CC(=O)Nc3ccc(Cl)cn3)c2cn1`: 5.9% (inactive); for `Cc1ccc(O)c(O)c1`: -19% (inactive). Consider `COc1cc2nc(N3CCN(C(=O)c4ccco4)CC3)nc(N)c2cc1OC`, for which the activation is -11.7% [at 15.8 µM] (inactive).
